# Source: the supplement of paper PMC12067093, “Discovery and optimisation of a covalent ligand for TRIM25 and its application to targeted protein ubiquitination” (Chemical Science, 2025)
# About 21,000 targets were measured; listed, in parts, are those with the largest changes and a random draw of the rest.
# Compound: CC1Cc2ccccc2N1C(=O)C1CCCN(C1)C(=O)CCl (mixture of isomers) [TRIM25 ligand 11 (diastereomer mixture)]
# Assay: probe-labelled cysteine peptide fold change vs DMSO (competition) (log2 fold change); higher = less target engagement (more negative = stronger competition)
# Details: 10 µM; THP-1; incubation time: 4 h
# 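Also: competitive chemoproteomic profiling in live THP-1 cells with an iodoacetamide desthiobiotin (IA-DTB) probe, comparing probe-labelled peptide intensities in compound-treated cells against DMSO-treated controls.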
# Chain of UniProt Q8IWV7 (Q8IWV7 whole entry, looked up): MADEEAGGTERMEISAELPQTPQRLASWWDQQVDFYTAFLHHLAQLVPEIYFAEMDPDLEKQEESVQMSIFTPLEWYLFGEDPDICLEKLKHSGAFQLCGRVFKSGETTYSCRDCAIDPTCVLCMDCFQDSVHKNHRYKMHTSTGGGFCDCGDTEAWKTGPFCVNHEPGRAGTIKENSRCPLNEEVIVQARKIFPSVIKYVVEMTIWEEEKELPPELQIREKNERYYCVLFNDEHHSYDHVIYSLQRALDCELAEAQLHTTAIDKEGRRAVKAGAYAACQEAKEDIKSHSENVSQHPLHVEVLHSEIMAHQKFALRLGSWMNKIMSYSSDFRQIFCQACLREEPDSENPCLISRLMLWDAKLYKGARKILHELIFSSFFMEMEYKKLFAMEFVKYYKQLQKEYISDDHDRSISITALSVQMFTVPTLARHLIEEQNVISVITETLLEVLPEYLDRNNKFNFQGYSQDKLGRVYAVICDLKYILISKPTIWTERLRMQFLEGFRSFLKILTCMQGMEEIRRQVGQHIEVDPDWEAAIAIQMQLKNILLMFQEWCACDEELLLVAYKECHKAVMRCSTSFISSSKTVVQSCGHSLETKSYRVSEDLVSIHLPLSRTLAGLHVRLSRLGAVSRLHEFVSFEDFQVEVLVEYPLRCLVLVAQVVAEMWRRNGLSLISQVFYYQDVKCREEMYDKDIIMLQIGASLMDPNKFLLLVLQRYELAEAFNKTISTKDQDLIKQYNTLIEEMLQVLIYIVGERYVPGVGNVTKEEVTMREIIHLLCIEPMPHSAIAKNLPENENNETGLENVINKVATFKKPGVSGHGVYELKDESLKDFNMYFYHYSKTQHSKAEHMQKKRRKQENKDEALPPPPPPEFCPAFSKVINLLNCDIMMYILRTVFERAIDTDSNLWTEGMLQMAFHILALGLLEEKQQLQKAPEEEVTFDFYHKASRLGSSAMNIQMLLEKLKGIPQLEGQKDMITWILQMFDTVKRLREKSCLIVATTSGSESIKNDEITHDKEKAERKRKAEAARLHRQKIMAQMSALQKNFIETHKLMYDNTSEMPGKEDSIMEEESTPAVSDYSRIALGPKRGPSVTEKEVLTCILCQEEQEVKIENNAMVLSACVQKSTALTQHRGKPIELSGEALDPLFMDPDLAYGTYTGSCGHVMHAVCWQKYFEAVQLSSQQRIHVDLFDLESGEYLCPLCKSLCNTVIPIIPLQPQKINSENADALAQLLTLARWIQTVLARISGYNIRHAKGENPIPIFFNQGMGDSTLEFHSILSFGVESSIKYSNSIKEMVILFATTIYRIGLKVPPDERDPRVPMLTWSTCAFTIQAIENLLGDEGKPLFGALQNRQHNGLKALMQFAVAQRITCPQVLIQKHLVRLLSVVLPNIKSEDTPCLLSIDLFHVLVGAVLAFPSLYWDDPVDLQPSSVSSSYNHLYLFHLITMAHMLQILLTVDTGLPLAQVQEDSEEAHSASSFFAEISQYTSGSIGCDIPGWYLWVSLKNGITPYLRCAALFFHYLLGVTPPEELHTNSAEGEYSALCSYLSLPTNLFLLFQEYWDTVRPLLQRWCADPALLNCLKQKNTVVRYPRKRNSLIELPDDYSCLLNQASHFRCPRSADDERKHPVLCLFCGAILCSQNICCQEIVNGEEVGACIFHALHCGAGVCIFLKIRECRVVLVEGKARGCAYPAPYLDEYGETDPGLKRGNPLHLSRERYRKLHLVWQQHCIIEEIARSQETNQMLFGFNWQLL
# Chain of UniProt P15498 (P15498 whole entry, looked up): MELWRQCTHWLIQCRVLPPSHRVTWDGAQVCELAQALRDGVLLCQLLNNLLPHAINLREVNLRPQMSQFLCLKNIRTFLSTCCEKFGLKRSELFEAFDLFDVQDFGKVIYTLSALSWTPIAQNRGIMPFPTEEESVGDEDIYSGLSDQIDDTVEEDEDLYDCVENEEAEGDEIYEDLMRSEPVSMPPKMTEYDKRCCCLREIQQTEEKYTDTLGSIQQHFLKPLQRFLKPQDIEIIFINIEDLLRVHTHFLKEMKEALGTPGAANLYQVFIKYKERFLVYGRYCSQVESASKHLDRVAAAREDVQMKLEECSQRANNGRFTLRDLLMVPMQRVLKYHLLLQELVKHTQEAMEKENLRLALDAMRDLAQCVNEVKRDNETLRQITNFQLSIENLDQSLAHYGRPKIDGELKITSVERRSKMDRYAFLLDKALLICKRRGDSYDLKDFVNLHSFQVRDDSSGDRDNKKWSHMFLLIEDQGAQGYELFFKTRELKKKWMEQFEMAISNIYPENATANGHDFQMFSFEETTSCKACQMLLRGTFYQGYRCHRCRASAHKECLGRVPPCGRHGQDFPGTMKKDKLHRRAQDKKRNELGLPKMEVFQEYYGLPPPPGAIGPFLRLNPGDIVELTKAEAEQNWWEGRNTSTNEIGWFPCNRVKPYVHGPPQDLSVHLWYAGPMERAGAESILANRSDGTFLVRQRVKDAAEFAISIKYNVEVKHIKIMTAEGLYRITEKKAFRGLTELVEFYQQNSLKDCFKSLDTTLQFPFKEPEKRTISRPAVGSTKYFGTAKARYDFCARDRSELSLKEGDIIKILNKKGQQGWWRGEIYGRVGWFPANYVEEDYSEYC
# Chain of UniProt Q6PKC3 (Q6PKC3 whole entry, looked up): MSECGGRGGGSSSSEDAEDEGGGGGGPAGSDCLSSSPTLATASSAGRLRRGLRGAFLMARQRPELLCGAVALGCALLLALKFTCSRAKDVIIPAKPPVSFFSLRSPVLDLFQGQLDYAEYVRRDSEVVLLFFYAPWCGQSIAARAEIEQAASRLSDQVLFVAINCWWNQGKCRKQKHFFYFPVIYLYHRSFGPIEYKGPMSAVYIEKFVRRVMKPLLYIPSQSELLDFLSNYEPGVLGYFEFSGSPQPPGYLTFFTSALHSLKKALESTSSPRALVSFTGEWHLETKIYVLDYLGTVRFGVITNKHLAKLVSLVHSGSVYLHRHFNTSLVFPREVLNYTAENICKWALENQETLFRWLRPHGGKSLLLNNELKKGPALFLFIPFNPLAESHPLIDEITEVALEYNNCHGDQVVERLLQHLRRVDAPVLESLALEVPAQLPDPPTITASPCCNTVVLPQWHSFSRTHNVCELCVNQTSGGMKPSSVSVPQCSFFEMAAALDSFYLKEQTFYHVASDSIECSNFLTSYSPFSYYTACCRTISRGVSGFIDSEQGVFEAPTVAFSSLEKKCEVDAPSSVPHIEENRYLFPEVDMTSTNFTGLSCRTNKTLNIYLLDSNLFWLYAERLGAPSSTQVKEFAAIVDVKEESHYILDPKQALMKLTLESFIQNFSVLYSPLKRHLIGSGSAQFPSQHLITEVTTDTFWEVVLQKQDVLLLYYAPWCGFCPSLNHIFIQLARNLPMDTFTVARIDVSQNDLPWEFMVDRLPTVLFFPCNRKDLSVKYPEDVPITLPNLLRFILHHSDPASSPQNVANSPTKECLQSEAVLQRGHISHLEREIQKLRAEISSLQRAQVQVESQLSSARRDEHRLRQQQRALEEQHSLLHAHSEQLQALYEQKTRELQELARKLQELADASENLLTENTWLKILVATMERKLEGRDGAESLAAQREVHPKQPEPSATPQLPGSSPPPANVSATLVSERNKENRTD
# Chain of UniProt O75717 (O75717 whole entry, looked up): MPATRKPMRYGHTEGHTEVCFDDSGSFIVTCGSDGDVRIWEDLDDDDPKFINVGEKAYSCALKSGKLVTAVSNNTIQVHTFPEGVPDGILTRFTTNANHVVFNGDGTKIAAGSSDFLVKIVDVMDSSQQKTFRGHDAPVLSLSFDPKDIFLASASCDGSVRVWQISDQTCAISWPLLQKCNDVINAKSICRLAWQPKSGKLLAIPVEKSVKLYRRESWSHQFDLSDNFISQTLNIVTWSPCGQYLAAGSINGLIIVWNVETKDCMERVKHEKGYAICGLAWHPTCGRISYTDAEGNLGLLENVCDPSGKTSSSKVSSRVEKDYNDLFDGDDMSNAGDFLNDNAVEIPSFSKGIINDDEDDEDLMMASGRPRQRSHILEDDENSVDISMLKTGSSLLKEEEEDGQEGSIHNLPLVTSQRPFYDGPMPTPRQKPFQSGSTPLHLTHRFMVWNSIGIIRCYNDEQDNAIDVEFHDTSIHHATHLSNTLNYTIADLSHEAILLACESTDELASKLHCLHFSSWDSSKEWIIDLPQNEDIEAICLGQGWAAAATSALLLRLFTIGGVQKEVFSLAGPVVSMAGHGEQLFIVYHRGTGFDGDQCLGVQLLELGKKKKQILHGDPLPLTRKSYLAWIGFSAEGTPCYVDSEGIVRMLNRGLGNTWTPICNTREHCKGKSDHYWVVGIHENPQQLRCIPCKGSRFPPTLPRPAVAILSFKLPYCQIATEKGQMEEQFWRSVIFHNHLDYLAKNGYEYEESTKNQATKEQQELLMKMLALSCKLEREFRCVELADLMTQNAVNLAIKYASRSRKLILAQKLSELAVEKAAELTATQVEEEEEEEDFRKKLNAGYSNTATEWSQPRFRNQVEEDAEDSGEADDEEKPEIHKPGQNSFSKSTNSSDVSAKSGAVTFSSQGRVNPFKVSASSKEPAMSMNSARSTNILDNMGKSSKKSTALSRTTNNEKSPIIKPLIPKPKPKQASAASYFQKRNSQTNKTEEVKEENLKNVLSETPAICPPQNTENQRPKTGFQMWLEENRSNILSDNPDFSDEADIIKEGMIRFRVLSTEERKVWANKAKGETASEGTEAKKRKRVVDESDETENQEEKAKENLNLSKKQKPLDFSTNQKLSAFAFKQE
# Chain of UniProt O43396 (O43396 whole entry, looked up): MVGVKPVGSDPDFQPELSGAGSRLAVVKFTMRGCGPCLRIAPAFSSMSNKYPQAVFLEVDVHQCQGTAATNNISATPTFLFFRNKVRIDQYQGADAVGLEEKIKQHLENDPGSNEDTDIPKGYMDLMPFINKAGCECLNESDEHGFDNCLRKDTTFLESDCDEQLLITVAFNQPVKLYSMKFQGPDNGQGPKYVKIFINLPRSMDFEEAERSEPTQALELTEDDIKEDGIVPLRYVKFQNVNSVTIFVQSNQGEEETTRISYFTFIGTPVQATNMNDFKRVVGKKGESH
row,Target,probe-labelled cysteine peptide fold change
1,WDR70_Q9NW82_383_QAHDSGTDTSCVTFSYDGNVLASR (UniProt Q9NW82),0.312
2,UNC13D_Q70J99_255_CREDQWYPLEPR (UniProt Q70J99),-0.0799
3,TTC37_Q6PGP7_1162_CLLTSAIYALQGR (UniProt Q6PGP7),-0.13
4,UBR4_Q5T4S7_1662_LCTFTITQK (UniProt Q5T4S7),-0.119
5,UBE2T_Q9NPD8_86_ICLDVLK (UniProt Q9NPD8),-0.00663
6,UBR4_Q5T4S7_4839+4841_QMEELIEEPGLTCCICR (UniProt Q5T4S7),0.337
7,TXNL1_O43396_135+149_AGCECLNESDEHGFDNCLR (UniProt O43396),0.0914
8,TUBB1_Q9H4B7_12_MREIVHIQIGQCGNQIGAK (UniProt Q9H4B7),0.489
9,VPS72_Q15906_163_GPHCERPLTQEELLR (UniProt Q15906),0.0992
10,TXNRD2_Q9NNW7_523_SGLDPTVTGCUG (UniProt Q9NNW7),-0.465
11,TXNDC11_Q6PKC3_815_ECLQSEAVLQR (UniProt Q6PKC3),-0.111
12,TTC28_Q96AY4_726_ALGNLGDIFICK (UniProt Q96AY4),0.224
13,TTC4_O95801_174_HFAEAVNWCDEGLQIDAK (UniProt O95801),-0.0931
14,UBR1_Q8IWV7_1726_LHLVWQQHCIIEEIAR (UniProt Q8IWV7),-0.0216
15,TTC27_Q6P3X3_514_ETPSLYCLLGDVLGDHSCYDK (UniProt Q6P3X3),-0.201
16,TSFM_P43897_149_FQLLVQQVALGTMMHCQTLK (UniProt P43897),-0.117
17,WNK1_Q9H4A3_1135_VVECQLETHNR (UniProt Q9H4A3),0.0982
18,TXNRD1_Q16881_577_IICNTK (UniProt Q16881),0.634
19,UAP1L1_Q3KQV9_50_AALLAELALLEPEALREHCR (UniProt Q3KQV9),0.0804
20,WDHD1_O75717_781_CVELADLMTQNAVNLAIK (UniProt O75717),0.0994
21,TXNRD2_Q9NNW7_279_GCAPSR (UniProt Q9NNW7),0.829
22,USP6_P35125_1036_AQAEPINLDSCLR (UniProt P35125),-0.111
23,UHRF1_Q96T88_497_TAEQSCDQK (UniProt Q96T88),0.0456
24,VAV1_P15498_31_VTWDGAQVCELAQALR (UniProt P15498),0.0648

# Same assay, conditions: 50 µM; THP-1; incubation time: 4 h
row,Target,probe-labelled cysteine peptide fold change
1,VEZF1_Q14119_327_TCMSEETSNQK (UniProt Q14119),-0.42
2,TYK2_P29597_1140_CPCEVYHLMK (UniProt P29597),-0.214
3,VCP_P55072_174_VVETDPSPYCIVAPDTVIHCEGEPIKR (UniProt P55072),-0.0884
4,WT1_P19544_385_HTGVKPFQCK (UniProt P19544),-0.103
5,UIMC1_Q96RL1_121_AIAESLNSCRPSDASATR (UniProt Q96RL1),-0.0493
6,UBE2Z_Q9H832_243_NYNECIR (UniProt Q9H832),-0.0648
7,UBR2_Q8IWV8_1332_VHPNEEDPRVPIMCWGSCAYTIQSIER (UniProt Q8IWV8),-0.616
8,VPS18_Q9P253_947_ADLDELVAAECVYCGELMIR (UniProt Q9P253),0.481
9,WDR55_Q9H6Y2_5_TCEERPAEDGSDEEDPDSMEAPTR (UniProt Q9H6Y2),-0.645
10,WDR47_O94967_672_GSIYCVAWSPCGQLLATGSNDK (UniProt O94967),-0.567
11,TTC14_Q96N46_165_DIAHLEITALCPLR (UniProt Q96N46),0.0914
12,USP20_Q9Y2K6_8_DLCPHLDSIGEVTKEDLLLK (UniProt Q9Y2K6),-0.352
13,TTF2_Q9UNY4_1118_FVCEGTVEEK (UniProt Q9UNY4),-0.00382
14,UNK_Q9C0B0_100_YDEATGLCPEGDECPFLHR (UniProt Q9C0B0),0.284
15,TRPM7_Q96QT4_1426_DQETVCSK (UniProt Q96QT4),-0.219
16,VCPIP1_Q96JH7_940_HCTFPHLPGK (UniProt Q96JH7),0.0163
17,WDR70_Q9NW82_383_QAHDSGTDTSCVTFSYDGNVLASR (UniProt Q9NW82),-0.591
18,UNC13D_Q70J99_255_CREDQWYPLEPR (UniProt Q70J99),-0.0552
19,TTC37_Q6PGP7_1162_CLLTSAIYALQGR (UniProt Q6PGP7),-0.0818
20,UBR4_Q5T4S7_1662_LCTFTITQK (UniProt Q5T4S7),-0.0801

row,Target,probe-labelled cysteine peptide fold change
1,UBE2T_Q9NPD8_86_ICLDVLK (UniProt Q9NPD8),0.103
2,UBR4_Q5T4S7_4839+4841_QMEELIEEPGLTCCICR (UniProt Q5T4S7),0.209
3,TXNL1_O43396_135+149_AGCECLNESDEHGFDNCLR (UniProt O43396),-0.234
4,TUBB1_Q9H4B7_12_MREIVHIQIGQCGNQIGAK (UniProt Q9H4B7),0.674
5,VPS72_Q15906_163_GPHCERPLTQEELLR (UniProt Q15906),-0.085
6,TXNRD2_Q9NNW7_523_SGLDPTVTGCUG (UniProt Q9NNW7),-2
7,TXNDC11_Q6PKC3_815_ECLQSEAVLQR (UniProt Q6PKC3),-0.159
8,TTC28_Q96AY4_726_ALGNLGDIFICK (UniProt Q96AY4),0.1
9,TTC4_O95801_174_HFAEAVNWCDEGLQIDAK (UniProt O95801),0.216
10,UBR1_Q8IWV7_1726_LHLVWQQHCIIEEIAR (UniProt Q8IWV7),0.0386
11,TTC27_Q6P3X3_514_ETPSLYCLLGDVLGDHSCYDK (UniProt Q6P3X3),-0.392
12,TSFM_P43897_149_FQLLVQQVALGTMMHCQTLK (UniProt P43897),-0.0693
13,WNK1_Q9H4A3_1135_VVECQLETHNR (UniProt Q9H4A3),0.156
14,TXNRD1_Q16881_577_IICNTK (UniProt Q16881),0.851
15,UAP1L1_Q3KQV9_50_AALLAELALLEPEALREHCR (UniProt Q3KQV9),0.0782
16,WDHD1_O75717_781_CVELADLMTQNAVNLAIK (UniProt O75717),0.0632
17,TXNRD2_Q9NNW7_279_GCAPSR (UniProt Q9NNW7),0.386
18,USP6_P35125_1036_AQAEPINLDSCLR (UniProt P35125),-0.0406
19,UHRF1_Q96T88_497_TAEQSCDQK (UniProt Q96T88),-0.184
20,VAV1_P15498_31_VTWDGAQVCELAQALR (UniProt P15498),0.411
